Experimental data: PubChem BioAssay AID504904 (The Scripps Research Institute Molecular Screening Center, 2011)
The other results are listed elsewhere or left out. A number with no mark means an inactive call. The source made the active and inactive calls. Rule as the data show it: active = activation above about 18%; inactive = the rest.

The compounds below were run against Mu-type opioid receptor (Homo sapiens) + Delta-type opioid receptor (Homo sapiens) (UniProt P35372+P41143) (assay: OPRM1-OPRD1 heterodimer formation agonism – cell-based, luminescence, confirmation (AID 504904;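 also: 0% = vehicle-treated cells and 100% = reference agonist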)). Settings: cells, MOR-DOR heterodimerization, luminescence complementation; at 9.3 µM; active compounds read high.
Sequence of Mu-type opioid receptor (Homo sapiens) + Delta-type opioid receptor (Homo sapiens) (P35372 whole entry, looked up): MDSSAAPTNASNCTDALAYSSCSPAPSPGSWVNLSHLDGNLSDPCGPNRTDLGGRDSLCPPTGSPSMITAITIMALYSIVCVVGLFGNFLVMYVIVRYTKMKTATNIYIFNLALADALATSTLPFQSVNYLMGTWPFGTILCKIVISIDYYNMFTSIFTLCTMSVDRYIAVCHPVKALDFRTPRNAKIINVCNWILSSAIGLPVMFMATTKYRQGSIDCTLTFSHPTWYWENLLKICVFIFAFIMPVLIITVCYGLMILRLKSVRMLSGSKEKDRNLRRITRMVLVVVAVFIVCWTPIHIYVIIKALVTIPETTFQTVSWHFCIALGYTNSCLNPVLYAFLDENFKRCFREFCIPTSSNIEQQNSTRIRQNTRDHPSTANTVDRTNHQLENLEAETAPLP
Sequence of Mu-type opioid receptor (Homo sapiens) + Delta-type opioid receptor (Homo sapiens) (P41143 whole entry, looked up): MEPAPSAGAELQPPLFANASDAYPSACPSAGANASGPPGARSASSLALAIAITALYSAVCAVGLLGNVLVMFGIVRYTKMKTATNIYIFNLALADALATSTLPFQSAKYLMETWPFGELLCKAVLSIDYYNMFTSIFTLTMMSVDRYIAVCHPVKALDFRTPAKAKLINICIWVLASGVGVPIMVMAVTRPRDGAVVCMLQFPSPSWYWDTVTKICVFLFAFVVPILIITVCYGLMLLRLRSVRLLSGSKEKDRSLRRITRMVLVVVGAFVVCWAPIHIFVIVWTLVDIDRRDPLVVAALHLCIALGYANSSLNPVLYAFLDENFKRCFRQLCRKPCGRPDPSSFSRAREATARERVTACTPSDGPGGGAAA
Work on Cc1ccc(CNC(=O)CC(NC(=O)c2ccccc2)c2ccccc2)cc1 (stereo unspecified) yielded an activation of -2.24%. With COc1cc(C(=O)OC(C)C(=O)NCC2CCCCC2)cc(NC(=O)c2ccco2)c1OC (stereo unspecified) the activation was 213% (active). In the case of CN1C(CC(=O)Nc2ccc(Br)cc2)c2ccccc2CC1(C)C (stereo unspecified), the activation is reported as 89.7% (active). With CCOC(=O)C1(CC2CCCCO2)CCN(Cc2nc(-c3cccs3)oc2C)CC1 (stereo unspecified) the activation was 49.1% (active). CCOC(=O)c1c(C)[nH]c2c1-c1ccccc1C(=O)C2=O was tested, and the activation was 18.7% (active). For COc1ccc(C(CNCC(=O)Nc2ccccc2F)N(C)C)cc1 (stereo unspecified), the activation was 145% (active).
